PAFAH1B3 inh: PAFAH1B3 (human) inhibition. Q15102. recombinant PAFAH1B3, FP-rhodamine probe, fluorescence polarization. inhibition, % at 3.39 µM. actives 0.28% (n = 340,000). AID 492972;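 active = inhibition above the screen-wide average of all tested compounds plus 3 SD, cut at about 25% in these data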;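 note: 0% = enzyme with DMSO only and 100% = wells lacking PAFAH1B3 protein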
Target sequence (Q15102 whole entry, looked up): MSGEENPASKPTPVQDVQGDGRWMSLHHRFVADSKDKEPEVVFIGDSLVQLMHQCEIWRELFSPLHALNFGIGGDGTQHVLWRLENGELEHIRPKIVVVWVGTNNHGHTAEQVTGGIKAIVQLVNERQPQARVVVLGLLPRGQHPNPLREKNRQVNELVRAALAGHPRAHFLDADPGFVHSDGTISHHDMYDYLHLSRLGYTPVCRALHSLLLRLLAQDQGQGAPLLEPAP
pPAFAH inh: inhibitors of human plasma PAF acetylhydrolase (pPAFAH); Q13093; recombinant pPAFAH, FP-rhodamine probe fluorescence polarization; inhibition, % at 3.39 µM; actives 1.5% (n = 330,000);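 active = inhibition above the mean inhibition across the screen plus 3 SD, cut at about 25% in these data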;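 note: inhibitors block binding of the rhodamine activity-based probe so polarization drops; 0% = enzyme with DMSO and 100% = wells lacking pPAFAH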
Target sequence (Q13093 whole entry, looked up): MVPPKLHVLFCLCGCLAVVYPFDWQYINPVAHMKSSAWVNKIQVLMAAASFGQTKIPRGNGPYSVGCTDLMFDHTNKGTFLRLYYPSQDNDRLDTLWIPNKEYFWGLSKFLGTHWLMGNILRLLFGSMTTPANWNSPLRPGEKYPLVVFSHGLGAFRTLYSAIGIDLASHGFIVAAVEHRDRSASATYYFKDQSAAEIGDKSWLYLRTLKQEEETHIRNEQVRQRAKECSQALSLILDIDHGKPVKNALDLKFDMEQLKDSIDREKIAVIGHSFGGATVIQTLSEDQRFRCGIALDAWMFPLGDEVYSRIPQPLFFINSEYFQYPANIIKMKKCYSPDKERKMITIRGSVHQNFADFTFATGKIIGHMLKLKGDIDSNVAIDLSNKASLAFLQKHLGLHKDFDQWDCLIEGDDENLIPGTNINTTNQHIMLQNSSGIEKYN
DAGLB inh: blocks human DAGLB lipase activity; Q8NCG7; HEK293T DAGLB membrane lysate, EnzChek fluorogenic substrate; inhibition, % at 5.17 µM; actives 0.059% (n = 340,000); AID 504411; in the data active = inhibition above about 34%;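 note: 0% = enzyme with vehicle and 100% = wells lacking enzyme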
ATG4B inhibitor: blocks human ATG4B protease cleavage of LC3 substrate | inhibition, % at 8.33 µM | AID 504462 | ATG4B cleavage of LC3-PLA2, NBD-HPC fluorescence, 1 h | actives 0.51% (n = 340,000) | Q9Y4P1; in the data active = inhibition above about 40%
PAFAH1B2 FP inh: PAFAH1B2 (human) inhibition. recombinant PAFAH1B2, FP-rhodamine activity probe, fluorescence polarization. P68402. inhibition, % at 3.39 µM. AID 492953. actives 1.2% (n = 340,000);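 active = inhibition above the mean of all tested compounds plus 3 SD, cut at about 24% in these data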;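 note: 0% = enzyme with DMSO and 100% = wells lacking PAFAH1B2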
PAFAH2 FP inh: inhibitors of human PAFAH2 | Q99487 | recombinant PAFAH2, FP-rhodamine activity probe, fluorescence polarization | inhibition, % at 3.39 µM | actives 0.99% (n = 340,000) | AID 492956;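 active = inhibition above the mean over all tested compounds plus 3 SD, cut at about 30% in these data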;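 note: inhibitors block probe labeling of enzyme so polarization drops; 0% = enzyme with DMSO and 100% = wells lacking PAFAH2 protein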
Starred values were filed as active, the others as inactive; nt = no result given. The list is not random: actives were taken first. Their share in the collection is about 3%.

SMILES	PAFAH1B3 inh	pPAFAH inh	DAGLB inh	ATG4B inhibitor	PAFAH1B2 FP inh	PAFAH2 FP inh
COc1ccc(OC)c(/C=N/N2CCN(c3ccc(Cl)cc3)CC2)c1	4.6	1.5	1.5	-1.6	4.3	-2.3
CSCCC(NS(=O)(=O)c1ccc2ccccc2c1)C(=O)O (stereo not drawn)	5.6	0.2	-0.3	-0.2	10.5	6.4
O=C(COC(=O)CNS(=O)(=O)c1c(F)cccc1F)NC(=O)NC1CCCCC1	2.5	2.5	-1.0	2.2	-1.9	-9.3
Nc1ccc(CSc2ccccc2)cc1	7.4	nt	3.0	2.2	31.6*	8.7
c1cc(CCCc2ccncc2)ccn1	2.4	1.9	-1.8	-0.1	3.6	-6.2
COc1cccc(C(=O)N2CCN(Cc3ccccn3)CC2)c1	0.9	-1.1	-2.7	0.8	4.2	5.0
Cc1ccc(NS(=O)(=O)c2cccc(C(=O)NCC3CCCO3)c2)cc1 (stereo not drawn)	3.2	30.5*	-0.3	8.8	1.8	-0.1
Cc1ccc(N/N=C(/Sc2nnnn2-c2ccccc2)C(=O)c2ccccc2)cc1	-2.8	2.3	9.5	12.4	26.9*	-0.2
Oc1ccc(-c2csc(Nc3ncccn3)n2)c(O)c1	10.9	0.1	4.4	0.6	5.3	2.9
Cc1cc(C)cc(NC(=O)Nc2cccnc2)c1	3.4	nt	0.8	-9.2	4.8	4.2
C=CCOc1c(Br)cc(/C=C2\SC(=Nc3ccccc3)NC2=O)cc1OC	7.8	nt	-2.8	-1.6	-5.4	-6.3
CCN(CC)c1ccc(N=Cc2ccccc2[N+](=O)[O-])cc1	10.1	32.8*	12.1	55.1*	-0.2	3.7
COc1cc(/C=C(\C#N)c2nc3ccc(C)cc3[nH]2)c([N+](=O)[O-])cc1OC	6.5	15.0	3.5	-17.1	3.6	6.3
COC(=O)c1ccc(N2CCN(c3ccccc3)CC2)c(N)c1	3.9	3.4	3.1	2.4	-1.2	0.3
CCCCN(C(=O)c1c(C)[nH]c(C(=O)OCC)c1C)c1ccccc1	-2.6	2.1	1.0	0.3	28.2*	9.1
O=C(CCC1CCCCC1)Nc1ccccc1O	0.8	1.7	-2.5	8.0	7.4	21.6
Cc1ccc(NC(=O)COC(=O)C(CC(C)C)N2C(=O)C3CC=CCC3C2=O)c(C)c1 (stereo not drawn)	3.6	-0.4	0.4	-7.2	-0.7	1.5
O=C(NC1CC1)C1CCN(S(=O)(=O)c2cc([N+](=O)[O-])ccc2Cl)CC1	9.1	32.4*	2.5	8.1	4.5	11.6
CCOC(=O)c1c(C)[nH]c(C(=O)OCc2ccc(F)cc2)c1C	7.6	nt	-2.5	-4.5	2.4	6.1
O=c1cc(-c2ccc([N+](=O)[O-])cc2)nc2cc(-c3ccc(F)cc3)[nH]n12	10.3	32.5*	8.8	-7.1	57.5*	17.4
Cc1cc2c(cc1S(=O)(=O)NCCc1ccccc1)NC(=O)CO2	7.6	6.5	1.6	-2.4	29.4*	7.3
CN1C(=O)C(C)(C)c2cc(S(=O)(=O)NCCc3ccc(Cl)cc3)ccc21	2.7	29.8*	4.0	-10.0	24.3*	5.3
CC(=O)Nc1ccc(NC(=O)C(C)OC(=O)CSc2ccc(Br)cc2C)cc1 (stereo not drawn)	-4.5	15.1	3.0	-13.4	24.5*	9.7
O=C(O)c1nn(CCOc2ccc(Br)cc2)c(=O)c2ccccc12	1.2	1.1	-4.2	-12.3	26.8*	10.1
Cc1ccc(S(=O)(=O)N2CCOCC2)cc1C(=O)NCCc1ccc(Cl)cc1	6.7	0.5	-2.0	-1.5	29.6*	0.1
SMILES	PAFAH1B3 inh	pPAFAH inh	DAGLB inh	ATG4B inhibitor	PAFAH1B2 FP inh	PAFAH2 FP inh
Cc1ccc(CCNS(=O)(=O)c2ccc3c(c2)NC(=O)C(C)C(=O)N3)cc1 (stereo not drawn)	11.4	8.0	0.6	-19.0	27.0*	3.5
CC(C)(C)[C@@H]1COC(=O)[C@H](Cc2ccc(F)cc2)C/C=C\C[C@@H](CC(=O)NCCO)C(=O)N1	3.6	2.5	0.6	2.8	31.9*	-0.3
Cn1c(=O)c(NC2CCCCC2)c2c3c(cccc31)C(=O)c1ccccc1-2	14.3	nt	-271.9	-12.7	4.8	10.1
COc1ccc2c3c(cccc13)C(=O)CC2	109.5*	nt	-147.0	-68.0	100.2*	126.4*
CN(C(=O)CSc1nc2c(c(=O)[nH]1)CCC2)c1ccccc1	5.4	0.3	0.6	3.0	4.0	-3.4
Cc1ccc(C)n1C(CC(=O)O)c1ccc(C#N)cc1 (stereo not drawn)	nt	25.4*	nt	-0.2	nt	nt
CCOC(=O)C1CCCN(C(=O)Cc2c(C(=O)O)[nH]c3ccccc23)C1 (stereo not drawn)	8.2	9.1	0.0	-5.2	33.8*	4.7
COc1ccc(-n2c(=S)[nH]c3cc(C(=O)Nc4ccc(F)cc4)ccc3c2=O)c(OC)c1	-3.9	-3.1	1.2	-13.5	2.2	-3.8
COc1ccc(C(=O)NCc2ccccc2CN2CCCC2)cc1S(=O)(=O)Nc1ccc(C)cc1	2.3	25.1*	1.9	-7.1	7.6	2.5
O=C(CN1C(=O)/C(=C/c2ccco2)SC1=S)Nc1ccc(O)c(C(=O)O)c1	19.2	33.1*	16.7	30.7	4.3	14.5
O=C(CCCC(=O)Nc1cccc(Br)c1)N/N=C/c1cc([N+](=O)[O-])ccc1O	8.1	8.1	11.0	-13.8	16.6	-0.4
O=C(O)c1cc(S(=O)(=O)NC(Cc2c[nH]c3ccccc23)C(=O)O)ccc1Cl (stereo not drawn)	5.0	6.1	0.4	-0.7	25.2*	7.0
CCOc1cc(CNc2ccc(N(C)C)cc2)cc(Br)c1OCC(=O)NC(C)(C)C	7.0	34.3*	-0.8	3.0	5.5	9.9
CSc1ccc(C(c2c(C)[nH][nH]c2=O)c2c(C)[nH][nH]c2=O)cc1	6.3	-8.8	-0.9	-0.4	3.0	6.1
Cc1cc(/C=C2\SC(=S)NC2=O)c(C)n1-c1ccccc1	nt	30.3*	nt	22.6	nt	nt
CC(=O)Oc1ccc2c(c1)O/C(=C\c1ccncc1)C2=O	2.6	3.2	-20.0	-2.3	0.5	-7.2
CC(=O)Nc1ccc(Nc2c3c4c(cccc4n(C)c2=O)C(=O)c2ccccc2-3)cc1	11.0	32.6*	27.0	-16.8	14.1	14.0
CC(C)c1ccc(NS(=O)(=O)c2ccc(N3C(=O)CCC3=O)cc2)cc1	-1.5	29.2*	-3.0	-4.7	8.5	5.2
O=C1C2C3C=CC(CO)(O3)C2C(=O)N1c1ccc(-c2ccccc2)cc1 (stereo not drawn)	nt	27.8*	nt	nt	nt	nt
Cc1ccc(S(=O)(=O)/N=C2/C=C(C3C(=O)CC(C)(C)CC3=O)C(=O)c3ccccc32)cc1	10.2	7.6	3.5	1.5	1.5	-1.5
O=C(COC(=O)Cc1ccccc1F)Nc1ccccc1[N+](=O)[O-]	13.8	6.7	-7.9	-2.0	8.0	8.0
COc1cccc(NC(=O)CN(C2=NC3CS(=O)(=O)CC3S2)c2cccc(C)c2)c1 (stereo not drawn)	3.5	0.9	-3.8	-20.6	1.5	-4.0
O=C(O)c1ccccc1/C=N/Nc1ccc(S(=O)(=O)N2CCCC2)cc1[N+](=O)[O-]	7.8	8.9	8.3	-4.9	12.0	-6.1
Cc1ccccc1N1CCN(CCCN2C(=O)CC(=C(c3ccccc3)c3ccccc3)C2=O)CC1	6.3	2.8	-13.0	18.8	1.0	12.1
